Data reported in PubChem BioAssay AID1788 (Vanderbilt High Throughput Screening Facility, 2009).
Unmarked numbers belong to inactive results. No rule for the calls is given here.

Tested on: Calcium channel L-type (rat)
Assay: PubChem AID 1788
Conditions: MDS Pharma lead profiling panel, radioligand binding, benzothiazepine site, at 10 µM, stronger effect = higher value

**Q.** CCOC(=O)N1CCC(NCCNC(=O)c2ccccc2C)CC1 was tested. Which inhibition did it give?
**A.** The inhibition was -4%.
